In PubChem BioAssay (NCI):
This is part of a sample that, as a whole, favours compounds with a hit. Of some 83,000 tested, about 20% had one in any assay.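 Treatment: one concentration, 48 hours, 96-well format. Scoring: percent growth, with anything below 10 considered active.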 Values without a mark were called inactive. Active and inactive are the calls of the source.

What follows are compounds tested on TK-10 renal (assay: NCI-60 one-dose screen, 48 h (100 = growth as untreated, 0 = no growth, -100 = all killed)). Settings: 10 µM unless noted.
`NNCCc1ccc(NC(=O)CCCc2ccc(/C=C/C(=O)NO)cc2)cc1` was tested, and the growth was 76.5%.
`COc1ccc(C2CC(c3ccc(Cl)cc3)=NN2/C=C2\SC(=S)N(NC(=O)Cc3ccccc3Nc3c(Cl)cccc3Cl)C2=O)cc1` (centres undefined) gave a growth of 52.9%.
For `CCCSc1ccc2nc(NC(=O)OC)[nH]c2c1`, the growth was 39.7%.
With `CCCN1CCN(c2ccc3nc(-c4ccc5nc(-c6ccc(OCC)cc6)[nH]c5c4)[nH]c3c2)CC1` the growth was 69%.
Compound `CCn1c(O)c(/C=N/NC(=O)C(C)c2ccc(CC(C)C)cc2)sc1=S` (centres undefined) has a growth of 56.5%.
`CN1CCN(CCCOc2cccc3nc(Nc4cc(Cl)cc(Cl)c4)ccc23)CC1` showed a growth of 71.9%.
Work on `O=C(CCN1C(=O)/C(=C/c2ccc(Cl)cc2)SC1=S)NCCCN1CCOCC1` yielded a growth of 110%.
`c1ccc(Cn2cc(-c3nc4ccccc4s3)c3cccnc32)cc1` was tested, and the growth was 118%.
Work on `O=C1c2cccc3cccc(c23)C(=O)N1CCCCN1CCN(CCCCOc2ccc(-c3nc4ccc(N5CCOCC5)cc4[nH]3)cc2)CC1` yielded a growth of 114%.
In the case of `COc1cc(C2CC(=O)c3ccccc3N2)cc(OC)c1OC` (centres undefined), the growth is reported as 105%.
For `O=C1c2cc3c(cc2-c2c1c1ccc(F)cc1c(=O)n2C[C@H](O)[C@H](O)[C@H](O)CO)OCO3`, the growth was -25.7% (active).
`Cc1[nH]c(-c2ccc3cc[nH]c3c2)c2c1C(=O)CCCC2` was tested, and the growth was 32.7%.
For `O=C(O)c1c(=O)cccc2ssc12`, the growth was 4.78% (active).
With `O=C1c2cc3c(cc2-c2c1c1ccc(Cl)cc1c(=O)n2CCCN1CCOCC1)OCO3` the growth was 103%.
Compound `Cn1cc(-c2nonc2-c2c[nH]c3ccccc23)c2cccnc21` has a growth of 75.3%.
`CCCCN(CCCC)CCCn1c(-c2ccccc2)ccc1-c1ccccc1` showed a growth of 83.1%.
`CC1=CC(=NN=c2cc(C)n([O-])c(C)c2)C=C(C)[N+]1=O` showed a growth of 85.8%.
`CN(C)S(=O)(=O)c1ccc(S(=O)(=O)Nc2cccc(Cl)c2N2CCCCC2)cc1` showed a growth of 102%.
`Cc1cn2c(/C=C3/C(=O)Nc4c3ccc3ccccc43)c(C(F)(F)F)nc2s1` showed a growth of 36.3%.
Work on `Oc1cccc(-c2nc(N3CCOCC3)c3c4c(sc3n2)CCCC4)c1` yielded a growth of 70.6%.
`COc1ccc(S(=O)(=O)N2CCCCC2)cc1NC(=O)c1[nH]c(C)c2c1CCCCC2=O` was tested, and the growth was 1.34% (active).
`Cc1cc(C)nc(SC2=C(Nc3cccc(Cl)c3)C(=O)N(Cc3ccccc3)C2=O)n1` gave a growth of 97.2% [30 µM].
With `C#Cc1cccc(NC(=O)c2ccccc2NC(=O)CCl)c1` the growth was 91% [8.25 µM].
Work on `C=C(C)[C@@H]1CC[C@]2(C(=O)OC)CC[C@]3(C)[C@H](CC[C@@H]4[C@@]5(C)C/C(=C/c6ccc(OC)cc6)C(=O)C(C)(C)[C@@H]5CC[C@]43C)[C@@H]12` yielded a growth of 107%.
Compound `N#Cc1c(-c2ccc(Cl)cc2)nc(N=Nc2c(O)[nH]c3ccc(Cl)cc23)nc1N1CCOCC1` has a growth of 120%.
`CN1CCN(CCCOc2cccc3nc(Nc4ccc(Cl)c(F)c4)ccc23)CC1` was tested, and the growth was 88.4%.

Each compound was assayed on ACHN renal in the same assay as above. Settings: 10 µM unless noted.
`Cc1ccc2c(C(C[N+](=O)[O-])c3ccccc3)c(-c3ccccc3)[nH]c2c1` (centres undefined) gave a growth of 36.7% [9.5 µM].
Work on `O=C1c2cccc3cccc(c23)C(=O)N1CCCCCN1CCN(CCCCCOc2ccc(-c3nc4ccc(N5CCOCC5)cc4[nH]3)cc2)CC1` yielded a growth of 111%.
`COc1ccc(/C=C(\C#N)C(=O)Nc2cccc(Nc3nc(SC)nc(-c4cccc([N+](=O)[O-])c4)c3C#N)c2)cc1OC` gave a growth of 93.8%.
With `O=C1Nc2ccc(Br)cc2C12Oc1ccccc1C1CC(c3ccc(F)cc3)=NN12` (centres undefined) the growth was 91%.
For `CSc1nc(-c2cccc(NC(=O)CCl)c2)c(C#N)c(=O)n1C`, the growth was 73.9%.
With `Oc1cccc2ccc(N/N=C/c3cc(CN4CCOCC4)c(O)c4ncccc34)nc12` the growth was -29.3% (active).
`CC(C)(C)c1cc(C(C)(C)C)cc(S(=O)(=O)Nc2cc3ccccc3cc2C(=O)NCCN)c1` gave a growth of 70.9%.
With `COc1ccc(/C=C/c2nc3ccccc3nc2/C=C/c2ccc(OC)cc2)cc1` the growth was 97.6%.
For `COc1cc(/C=C/c2cc(/C=C/c3ccc(O)c(OC)c3)n(-c3c(Cl)cccc3Cl)c(=O)n2)ccc1O`, the growth was 37.8%.
`Cc1cc(C)nc(SC2=C(Nc3cc(Cl)ccc3O)C(=O)N(Cc3ccccc3)C2=O)n1` was tested, and the growth was 88.7% [30 µM].
`CC(C)(C)CC(C)(C)c1ccc(OCCOCC[N+](C)(C)Cc2ccccc2)cc1` showed a growth of 73.2%.
With `O=C(NCCN1CCOCC1)Nc1ccc(-c2cc3c(Nc4ccc(Oc5cccc(C(F)(F)F)c5)c(Cl)c4)ncnc3s2)cc1` the growth was 11.8%.
With `NNCCc1ccc(NC(=O)CCCc2ccc(/C=C/C(=O)NO)cc2)cc1` the growth was 88.3%.
With `COc1ccc(C2CC(c3ccc(Cl)cc3)=NN2/C=C2\SC(=S)N(NC(=O)Cc3ccccc3Nc3c(Cl)cccc3Cl)C2=O)cc1` (centres undefined) the growth was -34.3% (active).
`CCCSc1ccc2nc(NC(=O)OC)[nH]c2c1` gave a growth of 48.6%.
`CCCN1CCN(c2ccc3nc(-c4ccc5nc(-c6ccc(OCC)cc6)[nH]c5c4)[nH]c3c2)CC1` gave a growth of 34.6%.
`CCn1c(O)c(/C=N/NC(=O)C(C)c2ccc(CC(C)C)cc2)sc1=S` (centres undefined) showed a growth of 34.6%.
`CN1CCN(CCCOc2cccc3nc(Nc4cc(Cl)cc(Cl)c4)ccc23)CC1` was tested, and the growth was -5.36% (active).
`O=C(CCN1C(=O)/C(=C/c2ccc(Cl)cc2)SC1=S)NCCCN1CCOCC1` showed a growth of 91.4%.
In the case of `c1ccc(Cn2cc(-c3nc4ccccc4s3)c3cccnc32)cc1`, the growth is reported as 105%.
Compound `O=C1c2cccc3cccc(c23)C(=O)N1CCCCN1CCN(CCCCOc2ccc(-c3nc4ccc(N5CCOCC5)cc4[nH]3)cc2)CC1` has a growth of 104%.
Work on `COc1cc(C2CC(=O)c3ccccc3N2)cc(OC)c1OC` (centres undefined) yielded a growth of 102%.
`O=C1c2cc3c(cc2-c2c1c1ccc(F)cc1c(=O)n2C[C@H](O)[C@H](O)[C@H](O)CO)OCO3` was tested, and the growth was -53.8% (active).
In the case of `Cc1[nH]c(-c2ccc3cc[nH]c3c2)c2c1C(=O)CCCC2`, the growth is reported as 41.2%.
In the case of `O=C(O)c1c(=O)cccc2ssc12`, the growth is reported as 3.95% (active).
Compound `O=C1c2cc3c(cc2-c2c1c1ccc(Cl)cc1c(=O)n2CCCN1CCOCC1)OCO3` has a growth of 13.1%.
`Cn1cc(-c2nonc2-c2c[nH]c3ccccc23)c2cccnc21` showed a growth of 60.9%.
`CCCCN(CCCC)CCCn1c(-c2ccccc2)ccc1-c1ccccc1` showed a growth of 62.9%.
`CC1=CC(=NN=c2cc(C)n([O-])c(C)c2)C=C(C)[N+]1=O` was tested, and the growth was 110%.
`CN(C)S(=O)(=O)c1ccc(S(=O)(=O)Nc2cccc(Cl)c2N2CCCCC2)cc1` was tested, and the growth was 75.3%.
`Cc1cn2c(/C=C3/C(=O)Nc4c3ccc3ccccc43)c(C(F)(F)F)nc2s1` gave a growth of 48.5%.
For `Oc1cccc(-c2nc(N3CCOCC3)c3c4c(sc3n2)CCCC4)c1`, the growth was 38.3%.
`COc1ccc(S(=O)(=O)N2CCCCC2)cc1NC(=O)c1[nH]c(C)c2c1CCCCC2=O` showed a growth of 19.8%.
Work on `Cc1cc(C)nc(SC2=C(Nc3cccc(Cl)c3)C(=O)N(Cc3ccccc3)C2=O)n1` yielded a growth of 68.2% [30 µM].
For `C#Cc1cccc(NC(=O)c2ccccc2NC(=O)CCl)c1`, the growth was 92% [8.25 µM].
`C=C(C)[C@@H]1CC[C@]2(C(=O)OC)CC[C@]3(C)[C@H](CC[C@@H]4[C@@]5(C)C/C(=C/c6ccc(OC)cc6)C(=O)C(C)(C)[C@@H]5CC[C@]43C)[C@@H]12` was tested, and the growth was 90.5%.
Compound `N#Cc1c(-c2ccc(Cl)cc2)nc(N=Nc2c(O)[nH]c3ccc(Cl)cc23)nc1N1CCOCC1` has a growth of 94.6%.
`CN1CCN(CCCOc2cccc3nc(Nc4ccc(Cl)c(F)c4)ccc23)CC1` gave a growth of 10.5%.
